Among the data in PubChem BioAssay AID1850 (Southern Research Specialized Biocontainment Screening …, 2009) are inhibition values, retold here.

Hit rate of the full screen: of about 310,000 compounds, about 1,000 (0.32%) were called active. The list is a sample of the results. Entries with a potency or affinity are not part of this list. A number with no mark means an inactive call. How the calls were made is not given here.

A short description of the assay: Inhibition of PhoP regulon, Salmonella typhi GFP reporter cells, confirmation, 4 h (AID 1850).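 Further: 0% = induced wells with vehicle and 100% = uninduced wells.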 Conditions: Salmonella Typhi PhoP-promoter GFP reporter, fluorescence, at 50 µM, hits give high values.
Regarding `COC(=O)C1=C(C)Nc2c(c(=O)n(C)c(=O)n2C)C1c1ccc(Cl)cc1` (configuration not stated), the inhibition (as a rule, the relative decrease from the control value, in per cent) was 0.17%.
For `CC(=O)c1sc(-c2ccccn2)nc1C` the value was 3.14%; for `N=c1ccn2c(n1)O[C@H]1[C@@H](CO)[C@H](O)O[C@H]12`, 2.95%.
Take `CCOC(=O)c1cn(-c2ccc(F)c(F)c2)c2c(F)c(F)c(F)c(F)c2c1=O`: the inhibition is -9.71%.
Next, `COC(=O)c1cc(NC(=S)NCc2ccc(Cl)cc2)cc(C(=O)OC)c1`: -2.32%; `COC(=O)c1ccc(C)c(NC(=S)NCc2ccc(Cl)cc2)c1`: -7.26%.
Take `O=C(Nc1ccccc1)O/N=C(\c1ccccc1)c1ccccn1`: the inhibition is -16.2%.
For `Cc1ccc[n+](CC(=O)Nc2ccc([N+](=O)[O-])cc2)c1` the value was 6.66%.
Next, `Cc1cccc[n+]1CC(=O)Nc1ccc([N+](=O)[O-])cc1`: 1.95%; `N#Cc1ccccc1NC(=O)CSc1nnc(-c2ccccc2)n1-c1ccccc1`: 0.92%; `COc1ccc2c(c1OC)C(=O)N(c1ccc(O)cc1)C2=O`: -3.53%.
On to `COc1ccc2c(c1OC)C(=O)N(c1ccccc1)C2=O`, for which the inhibition was 9.99%.
On to `CCN(C(=S)NCc1ccccc1)c1ccccc1`, for which the inhibition was -2.51%.
For `Cc1c(NC(=O)C(=O)/C=C(\O)c2ccc(Cl)cc2)c(=O)n(-c2ccccc2)n1C` the value was -8.97%; for `Cc1cc(C)nc(N/N=C/c2ccccc2)n1`, -1.28%.
As to `O=C(N/N=C/c1ccccn1)c1ccc(Br)cc1`, the inhibition is 8.46%.
As for `O=C(N/N=C/c1ccc(Br)s1)c1cccs1`, the inhibition was 5.12%.
Next, `O=C(N/N=C/c1ccccn1)c1ccco1`: 8.62%.
For `Cc1ccc(/C=N/NC(=O)c2cccs2)s1` the value was -3.78%; for `O=C(N/N=C/c1ccncc1)c1cccs1`, -16.1%.
Next, `O=C(N/N=C/c1ccccn1)c1ccncc1`: 10.1%.
Consider `CC(C)NC(=O)NC(=O)COC(=O)CCOc1ccccc1`, for which the inhibition is 1.53%.
Next, `O=C(CC1(CC2=NS(=O)(=O)c3ccccc3N2)CCCC1)NCCc1ccccc1`: -20.4%.
For `O=C(NCC1CC1)c1cc(-c2ccccc2)nn1CC1CC(c2cccc([N+](=O)[O-])c2)=NO1` (configuration not stated) the value was 4.4%.
Next, `Cc1ccc(Cl)cc1N1CCN(S(=O)(=O)c2c(C)[nH]c(=O)[nH]c2=O)CC1`: 8.84%; `CCn1cc(C(=O)O)c(=O)c2cc(F)c(N3CCN(C(=S)NC(=O)c4c(OC)cccc4OC)CC3)cc21`: 3.3%.
With `C=CCNC(=S)N1CCN(c2cc3c(cc2F)c(=O)c(C(=O)O)cn3CC)CC1`, the inhibition was -3.14%.
Next, `Cn1nnnc1SCC(=O)NCCCc1ccccc1`: 0.19%; `Cc1cccc(NC(=O)COC(=O)Cc2c[nH]c3ccccc23)c1C`: -3.69%; `O=C(NC(=S)NCc1cccnc1)c1cc(Br)ccc1Cl`: -7.31%.
Next, `O=C(COc1ncnc2ccccc12)NCC1CCCO1` (configuration not stated): 7.4%; `O=C(NNS(=O)(=O)c1ccccc1[N+](=O)[O-])c1cccc([N+](=O)[O-])c1`: -5.01%.
Next, `Cc1cc(S(=O)(=O)Nc2cccc([N+](=O)[O-])c2)c(C)s1`: -6.89%; `Cc1occc1C(=O)NC(C)C12CC3CC(CC(C3)C1)C2` (configuration not stated): 2.3%.
In the case of `CCC1(CC)Cc2ccccc2C(CC(=O)N2CCOCC2)=N1`, the inhibition is -0.09%.
As for `COc1ccc(/C=C/C(=O)c2cc(Cl)cc(Cl)c2O)c(OC)c1`, the inhibition is 1.28%.
Take `Cc1ccc(C(C[N+](=O)[O-])c2c(-c3ccccc3O)[nH][nH]c2=O)cc1` (configuration not stated): the inhibition was 3.54%.
For `O=c1[nH][nH]c(-c2ccccc2O)c1C(C[N+](=O)[O-])c1ccccc1` (configuration not stated) the value was 10.2%.
For `Cc1ccc2c(C)c(C(=O)Nc3cccnc3)oc2c1` the value was -1.18%; for `CCN(CC)S(=O)(=O)c1ccc(/C=C/C(=O)Nc2ccc(Br)cc2F)cc1`, -3.09%.
Next, `N#Cc1cccc(Nc2c3c(nc4ccccc24)CCC3)c1`: -6.96%; `c1ccc2c(Nc3ccc4c(c3)OCCO4)c3c(nc2c1)CCCC3`: -7.16%.
For `c1ccc(Nc2c3c(nc4ccccc24)CCC3)cc1`, the inhibition is -12.1%.
In the case of `CC(=O)c1ccc(Nc2c3c(nc4ccccc24)CCCC3)cc1`, the inhibition was -0.46%.
For `COc1cc(Nc2c3c(nc4ccccc24)CCC3)cc(OC)c1OC` the value was -13.8%; for `c1ccc2c(Nc3ccc4c(c3)OCCO4)c3c(nc2c1)CCC3`, 19.5%.
For `Cc1ccc2nc3c(c(Nc4ccccc4)c2c1)CCC3`, the inhibition was 1.9%.
As to `COc1ccc(Nc2c3c(nc4ccc(C)cc24)CCC3)cc1`, the inhibition was 26.7%.
Next, `O=C(O)C1C2CCC(C2)C1C(=O)N1CCCC1` (configuration not stated): 6.43%; `COc1ccc(S(=O)(=O)N(C)CC(=O)NCCC2=CCCCC2)cc1OC`: 9.61%.
In the case of `C/C(CC(=O)Nc1ccccc1C(F)(F)F)=N\NC(=O)c1cnccn1`, the inhibition is -1.08%.
Next, `CCCn1c(O)c(N=NC(=O)CNC(=O)Cc2ccc(OC)cc2)c2ccccc21`: -19.2%; `CCCN(CCC)S(=O)(=O)c1cccc(C(=O)N=c2sccn2C)c1`: -5.43%.
For `Cc1cccc(NC(=O)c2cc([N+](=O)[O-])ccc2Cl)c1O` the value was -4.69%; for `CCOc1cc(C(=O)Nc2ccc3c(c2)OCO3)ccc1OCCOc1ccccc1Cl`, -0.32%.
In the case of `CC(=O)c1cccc(Nc2c3c(nc4ccccc24)CCC3)c1`, the inhibition was 12.8%.
Consider `Cc1ccc2nc3c(c(Nc4cccc(O)c4)c2c1)CCC3`, for which the inhibition is 7.27%.
Next, `O=C(Cc1ccsc1)Nc1cc(F)ccc1F`: 3.38%.
Next, `O=C(COc1ccc(S(=O)(=O)N2CCCCC2)cc1Cl)N1CCOCC1`: -6.77%.
Consider `COc1ccc(Cl)cc1NC(=O)C1CC(=O)N(C2CCCCC2)C1` (configuration not stated), for which the inhibition was -8.7%.
As to `O=C(COC(=O)c1ccc(Br)o1)NCCNC(=O)COC(=O)c1ccc(Br)o1`, the inhibition was -1.54%.
Turning to `Cc1cc(C(=O)N2CCC(Cc3ccccc3)CC2)c(C)o1`, the inhibition is -3.49%.
